# Compound activity from PubChem.
# Pol kappa inh-1: qHTS for Inhibitors of Polymerase Kappa | DNA polymerase kappa (Homo sapiens), Q9UBT6 | purified Pol kappa, fluorescent DNA synthesis assay, 10 min | Potency, µM (titrated, usually from 107 µM), without a hit: at the highest dose activity, negative = inhibition, usual class: inhibitors | actives 0.53% (n = 400,000); further: potency means the concentration at half of the fitted maximal effect; on the % scale 0 is the no-effect control and ±100 the full control effect
#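 Enzyme at 10 nM met test compounds for 15 min at room temperature. Substrate addition (50 nM final) began the reaction, which was monitored by fluorescence at 0 and 10 min.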
# Pol eta inh-1: qHTS for Inhibitors of Polymerase Eta; Potency, µM (doses to about 114 µM), for inactives: top-dose activity change, negative = inhibition, hits mostly inhibitors; DNA polymerase eta (Homo sapiens), Q9Y253; actives 1.2% (n = 390,000); recombinant Pol eta, fluorescent DNA replication assay; further: potency means the concentration at half of the fitted maximal effect; on the % scale 0 is the no-effect control and ±100 the full control effect
#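 Pol eta (10 nM) was preincubated with compounds for 15 min at room temperature, after which fluorescent replication substrate (50 nM final) was added to start the reaction. Fluorescence was read kinetically at 0 and 10 min.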
# PI5P4K alpha inh: qHTS for Inhibitors of phosphatidylinositol 5-phosphate 4-kinase (PI5P4K); Phosphatidylinositol 5-phosphate 4-kinase type-2 alpha (Homo sapiens), P48426; PI5P4Kalpha enzyme, ADP-Glo luminescence, 60 min; hits give low values; max response, %; actives 1.2% (n = 330,000); AID 652105, 2013; active means max response of -50% or lower; inconclusive means between -30% and -50%; inactive means -30% or higher; further: value at the top dose of about 77 µM; on the % scale 0 is the no-effect control and ±100 the full control effect
# Target sequence (P48426 whole entry, looked up): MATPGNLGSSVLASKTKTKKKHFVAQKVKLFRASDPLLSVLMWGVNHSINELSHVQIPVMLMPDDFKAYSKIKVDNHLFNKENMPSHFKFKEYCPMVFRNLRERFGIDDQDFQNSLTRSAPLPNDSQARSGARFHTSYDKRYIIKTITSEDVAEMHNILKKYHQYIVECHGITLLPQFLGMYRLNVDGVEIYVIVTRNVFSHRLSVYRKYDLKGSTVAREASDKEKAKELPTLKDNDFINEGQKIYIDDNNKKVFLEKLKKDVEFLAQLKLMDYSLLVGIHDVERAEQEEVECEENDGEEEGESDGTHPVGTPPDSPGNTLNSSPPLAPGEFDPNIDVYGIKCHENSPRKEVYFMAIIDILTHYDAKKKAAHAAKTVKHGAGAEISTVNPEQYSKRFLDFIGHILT
#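 PI5P4Kalpha ADP-Glo assay; 5 microM ATP final; 60 min RT reaction; HEPES pH 7.4/EGTA/CHAPS, 5% DMSO; controls lacking substrate or enzyme; luminescent end-point.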
# POLB inh: qHTS Assay for Inhibitors of DNA Polymerase Beta. Potency, µM (titrated, usually from 114 µM), without a hit: top-dose activity change, negative = inhibition, usual class: inhibitors. AID 485314, 2010. actives 1.3% (n = 340,000). Pol beta primer extension/strand displacement, fluorescence kinetic; further: potency means the concentration at half of the fitted maximal effect; on the % scale 0 is the no-effect control and ±100 the full control effect
#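 Homogeneous kinetic assay of primer extension and strand displacement by 10 nM Pol beta, preincubated 15 min at room temperature with compound before 50 nM substrate (final) was added. Read at 0 and 10 min; four-parameter Hill fit.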
# WRN helicase inh: qHTS for Inhibitors of WRN Helicase. Potency, µM (series often up to 114 µM), inactives show top-dose activity change, negative = inhibition, most hits filed as inhibitors. AID 651768, 2012. Bifunctional 3'-5' exonuclease/ATP-dependent helicase WRN (Homo sapiens), Q14191. actives 0.46% (n = 360,000). WRN helicase unwinding, fluorescent forked duplex, kinetic; further: potency means the concentration at half of the fitted maximal effect; on the % scale 0 is the no-effect control and ±100 the full control effect; nearly all actives have a fitted effect of over 55% in size
#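 WRN at 20 nM final preincubated with compound 15 min at room temperature; reaction started with 100 nM fluorophore/quencher forked duplex oligonucleotide and 2 mM ATP final. Unwinding followed kinetically by red fluorescence (ex 525, em 598 nm).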
# POLI inh: qHTS for Inhibitors of Polymerase Iota. DNA polymerase iota (Homo sapiens), Q9UNA4. Pol iota fluorescent replication assay, 10 min. Potency, µM (highest dose often 115 µM), inactives show at the highest dose activity, negative = inhibition, usual class: inhibitors. actives 1% (n = 390,000). AID 588590, 2011; further: potency means the concentration at half of the fitted maximal effect
#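 Pol iota at 10 nM preincubated 15 min with compounds at room temperature; reaction started with fluorescent substrate, 50 nM final. Fluorescence read kinetically at 0 and 10 min; buffer-only wells as negative control.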
# Pol kappa inh-2: qHTS for Inhibitors of Polymerase Kappa: Confirmatory Assay for Cherry-picked Compounds. Potency, µM, most hits filed as inhibitors. shares compounds with Pol eta inh-1. purified Pol-kappa, fluorescent strand-displacement substrate. actives 76% (n = 920); further: potency means the concentration at half of the fitted maximal effect
# Pol eta inh-2: qHTS for Inhibitors of Polymerase Eta: Confirmatory Assay for Cherry-picked Compounds; Potency, µM, usual class: inhibitors; Pol eta primer extension, TAMRA/BHQ fluorescence, 10 min; actives 64% (n = 2,600); shares compounds with Pol eta inh-1; further: potency means the concentration at half of the fitted maximal effect
# * marks the source's active call; other numbers are inactive results; ? = inconclusive; / = no result shown; [ ] = another dose, or the depositor's remark. Only some compounds are listed: those with a hit (about 2.8% of all), similar ones and a draw of the others. Unless noted, the call rests on the fitted dose curve; in most records, active means well fitted curve in the direction sought with a large enough effect; inconclusive means small, poorly fitted or top-dose-only effect, or another doubt; inactive means no such curve, though single readings can be large; an effect the other way counts as inactive or inconclusive.
SMILES,Pol kappa inh-1,Pol eta inh-1,PI5P4K alpha inh,POLB inh,WRN helicase inh,POLI inh,Pol eta inh-2,others
O=C(c1ccc2c(c1)N(Cc1cccc(F)c1)C(=O)c1ccccc1S2)N1CCC2(CC1)OCCO2,-5.3%[60.1 µM],?,/,22.4µM*,/,-18.3%,?,Pol kappa inh-2=?
O=C1C=C2C=CC3C[C@@]2(O1)C1CCCCN31 (stereo not given in full),5.8%[19.4 µM],/,/,/,/,/,/,
CC(=O)Oc1ccc(Cl)c2cccnc12,-4.2%[60.1 µM],/,/,/,/,/,/,
COc1ccc(N2C(=O)/C(=C/c3ccc(C)o3)C(=O)NC2=S)cc1,-95.6%,12.6µM*,?,35.5µM*,?,25.1µM*,30.1*,Pol kappa inh-2=16.8*
Nc1nc(O)c(-c2ccccc2)o1,-2.7%[19.4 µM],/,/,/,/,/,/,
O=C(C1CCCN(Cc2ccc(Cl)cc2)C1)N1CCCCC1 (stereo not given),-11.6%,-22.1%,1.3,4.0%,2.1%,41.0%,/,
O=C(O)C1C(C(=O)O)C2(Cl)C(Cl)=C(Cl)C1(Cl)C2(Cl)Cl (stereo not given),79.4µM*,-5.9%,-1.4,/,2.0%[11.6 µM],44.7µM*,?,
CCOc1ccc(N2C(=O)NC(=O)/C(=C\c3ccc(N4CCCCC4)o3)C2=O)cc1,-5.5%,-20.8%,2.5,3.7%[57.1 µM],2.7%,30.7%,/,
COCOC1CCC2C3CCC4=CC(=O)CCC4=C3C=CC12C (stereo not given),?,?,-11.7,/,-6.0%[11.6 µM],28.2µM*,?,
CC(=O)N1CCN(c2ccc(OC[C@@H]3CO[C@@](Cn4ccnc4)(c4ccc(Cl)cc4Cl)O3)cc2)CC1,-13.7%,/,/,/,/,-16.3%,/,
CCOc1ccc(N2C(=O)/C(=C/c3ccc(C)o3)C(=O)NC2=S)cc1,28.2µM*,3.98µM*,-75.8*,28.2µM*,44.7µM*,8.91µM*,30.1*,
COc1ccc(-c2nc3ccccc3c(=O)n2-c2ccc(OC)cc2)cc1,-7.8%,-18.1%,-0.2,4.4%,-7.3%,-6.0%,/,
CO[C@H]1[C@@H](O)CC(OC2[C@@H](O)CC(OC3[C@@H](O)C[C@H](OC4CC[C@@]5(C)C(CCC6C5CC(O)[C@]5(C)[C@H](C7=CC(=O)OC7)CCC65O)C4)O[C@@H]3C)O[C@@H]2C)O[C@@H]1C (stereo not given in full),-0.4%[19.4 µM],/,/,/,/,/,/,
